# Screening data: PubChem, several laboratories
# GDH-TPI counter-1 – GDH-TPI coupling enzyme inhibitors, primary screen, artefact control for M. tuberculosis FBA inhibitor project, biochemical, absorbance, full deck; GDH-TPI coupled enzyme counterscreen, NADH absorbance; inhibition, % at 4.8 µM; 1.2% of 360,000 active; in the data active = inhibition above about 30%;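 also: 0% = DMSO wells and 100% = wells lacking the enzyme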
# Rv3671c inh – Rv3671c serine protease inhibitors, primary screen, biochemical, fluorescence polarization, M. tuberculosis H37Rv; P9WHR9; inhibition, % at 5.96 µM; 0.048% of 320,000 active; AID 2606, 2010; in the data active = inhibition above about 38%;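 also: extracellular domain of Rv3671c used as enzyme; 0% = enzyme with DMSO and 100% = no enzyme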
# Mtb FBA inh – Mtb FBA enzyme inhibitors, primary screen, biochemical, fluorescence, strain H37Rv; purified M. tuberculosis FBA, fluorescence read-out; inhibition, % at 1 µM; 2.3% of 360,000 active; AID 588726, 2011;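 also: 0% = vehicle and 100% = reference inhibitor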
# RecA splice inh – Mtb RecA intein splicing inhibitors, primary screen, biochemical, fluorescence, HTS; cell-free RecA intein splicing; 0.75% of 290,000 active; inhibition, % (no concentration beside the values); in the data active = inhibition above about 30%;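 also: 0% = vehicle wells and 100% = reference inhibitor control wells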
# Mtb bLac sens – beta-lactam sensitization of Mtb H37Rv, H37Rv; M. tuberculosis H37Rv growth with meropenem, percent inhibition; inhibition, % at 25 µM; 0.27% of 330,000 active; call rule not given here;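 also: growth measured after seven days incubation then overnight dye step; 0% = bacteria only wells and 100% = bacteria with antibiotic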
# Mtb UGM inh – M. tuberculosis UGM enzyme inhibitors, primary screen, biochemical, fluorescence polarization, single point. 0.06% of 320,000 active. inhibition, % at 10 µM. UDP-galactopyranose mutase (Mycobacterium tuberculosis (strain ATCC 25618 / H37Rv)), …. purified UGM, fluorescence polarization probe displacement; in the data active = inhibition above about 10%, passing the limit was not always enough
# Target sequence (P9WIQ1 whole entry, looked up): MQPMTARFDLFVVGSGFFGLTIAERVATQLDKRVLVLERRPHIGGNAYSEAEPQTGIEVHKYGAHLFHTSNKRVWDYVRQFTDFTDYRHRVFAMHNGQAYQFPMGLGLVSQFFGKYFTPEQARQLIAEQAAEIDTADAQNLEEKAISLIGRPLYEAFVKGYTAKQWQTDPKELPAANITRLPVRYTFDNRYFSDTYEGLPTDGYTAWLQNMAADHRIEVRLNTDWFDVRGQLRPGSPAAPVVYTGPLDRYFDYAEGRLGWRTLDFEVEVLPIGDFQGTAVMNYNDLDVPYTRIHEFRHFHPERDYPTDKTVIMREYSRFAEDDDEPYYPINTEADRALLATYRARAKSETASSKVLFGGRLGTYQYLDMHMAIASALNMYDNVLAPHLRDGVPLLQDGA
# Mtb FBA confirm – M. tuberculosis aldolase blockers, biochemical, fluorescence, strain H37Rv, confirmation | 78% of 5,600 active | shares compounds with Mtb FBA inh | inhibition, % at 1 µM | purified M. tuberculosis FBA, fluorescence read-out | AID 651616, 2012;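 also: 0% = vehicle wells and 100% = reference inhibitor wells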
# GDH-TPI counter-2 – GDH-TPI coupling enzyme inhibitors, artefact control for M. tuberculosis FBA inhibitor project, biochemical, fluorescence, high throughput; 81% of 5,600 active; inhibition, % at 1 µM; shares compounds with Mtb FBA inh; AID 652141, 2013; GDH-TPI coupled enzyme counterscreen; in the data active = inhibition above about 10%
# Starred values were filed as active, the others as inactive; · = no result shown; + = active, no number. This is a sample that favours compounds with a hit; in the whole collection about 4% have one here. Rule as the data show it, unless noted: active = inhibition above about 27%; inactive = the rest.
SMILES,GDH-TPI counter-1,Rv3671c inh,Mtb FBA inh,RecA splice inh,Mtb bLac sens,Mtb UGM inh,Mtb FBA confirm,GDH-TPI counter-2
Cc1ccc[n+](-c2[nH]c(=O)sc2/C=N/N=C(\[O-])CCn2c3ccccc3c3ccccc32)c1,21,3,-4,0,-5,-1,·,·
CCN(CC)CCCN(Cc1cc2cc3c(cc2[nH]c1=O)OCO3)C(=S)NCCOC,34*,-2,52*,-1,3,1,2,1
c1ccc(CCCc2nc(-c3cccnc3)no2)cc1,-3,3,77*,1,1,0,52*,37*
O=C(O)c1ccccc1OCC1CCCO1 (centres undefined),-2,0,0,-7,2,-3,·,·
Fc1ccccc1/C=N/n1cnnc1,-12,2,5,-7,-1,5,·,·
CCc1ccc(-c2nc3ccc(Br)cc3c(C(=O)O)c2C)s1,18,·,38*,-1,-2,2,60*,45*
Cc1cccn2c(=O)c3cc(S(=O)(=O)c4ccccc4)c(=N)n(CC4CCCO4)c3nc12 (centres undefined),·,2,·,-242,0,0,·,·
COc1ccc(-c2ccc(C(=O)NCc3ccco3)c3occc23)c(C)c1,-3,·,28*,·,·,·,56*,50*
CCOC(=O)CCc1c(C)c2ccc(OC(C)C(=O)OCC)c(C)c2oc1=O (centres undefined),21,-9,51*,·,99,1,55*,44*
Cc1cc(=O)oc2cc(OCC(=O)Nc3nccs3)ccc12,21,-7,14,0,0,-3,·,·
Cc1ccc2nc(-c3ccccc3)cc(C(=O)NCC3CCCO3)c2c1 (centres undefined),7,-9,41*,4,3,2,81*,86*
Nc1nnnn1/N=C/c1ccc(Br)cc1,7,·,1,1,2,1,·,·
Cc1cccn2c(NCc3ccc4c(c3)OCO4)c(-c3ccc(O)cc3)nc12,3,1,53*,-2,4,-2,182*,112*
CCCN(CCC)CCNC(=O)c1cc2c(=O)n(CC)c3ccccc3c2s1,22,-1,28*,-4,5,0,63*,55*
COc1ccccc1C1CN(c2ccc(F)cc2F)N=C1c1cccs1 (centres undefined),10,9,83*,-13,0,2,177*,132*
CS(=O)(=O)Cc1cc(Sc2ccccc2)nc(-c2ccncc2)n1,2,-6,34*,2,-2,1,8,-4
CCC1Cc2c(nc(N)c3c(N)nc(N4CCOCC4)c(C#N)c23)O1 (centres undefined),20,-3,37*,-23,5,0,147*,122*
Cc1ccc(OCC(=O)N/N=C/c2cc([N+](=O)[O-])ccc2N2CCCCC2)cc1,12,6,-1,-7,9,1,·,·
Cc1ccc(S(=O)(=O)Nc2ccc3nc(C)sc3c2)cc1,-3,0,-1,-2,-5,-2,·,·
O=c1[nH]nnc2cc(Cl)ccc12,4,·,2,·,·,·,·,·
CC(=O)COc1cc(C)cc2oc(=O)cc(-c3ccccc3)c12,10,-6,2,0,-6,1,·,·
CCN1CCCC1CNC(=O)c1cc2c(-c3cccc(OC)c3)nn(C)c2s1 (centres undefined),2,-1,36*,-1,4,2,100*,59*
Cc1c(O)ccc2c(CN3CCN(Cc4ccccc4)CC3)cc(=O)oc12,4,2,36*,-3,-6,0,+,+
O=C(CSc1nnc(-c2ccccc2O)o1)Oc1ccc(Br)cc1,4,4,0,3,-2,0,·,·
On1c2c(c3c4nonc4ccc31)CCCC2,·,20,·,25,8,0,·,·
